Experimental findings from PubChem BioAssay are described below.

Activity calls are given as the source filed them. Unless noted, no rule for the calls is given here.

Assay [1] can be described thus: compounds binding Alexa647 anti-His antibody – biochemical, small-molecule microarray, 635 nm fluorescence, artefact control for SMM control protein annotation, primary screen (AID 1128).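 Also: score merges feature fluorescence with signal-to-noise for each printed compound spot.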 Conditions: higher = more signal.
Assay [2] relates to Human papillomavirus type 1a E7 protein (residues 1-88). Put plainly: HPV1a E7 small-molecule binders, primary screen, biochemical, small-molecule microarray, residues 1-88, 635 nm (AID 1129). As to conditions: small-molecule microarray binding, fluorescence 635 nm; higher = more signal.
Assay [3] addresses Focal adhesion kinase 1 (Homo sapiens) (UniProt Q05397). The assay can be described thus: PTK2 protein binding on printed compound slides – biochemical, small-molecule microarray, 635/667 nm fluorescence, BSA, DTT, primary screen (AID 1130).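 Also: composite of spot emission at 667 nm and signal to noise over triplicate slides.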 As to conditions: 635 nm fluorescence, higher = more signal.
The subject of assay [4] is Fibrinogen (Alexa647-labelled). The assay can be described thus: Alexa647-fibrinogen binding to printed small molecules – biochemical, small-molecule microarray, 635/667 nm fluorescence, artefact control for SMM control-protein annotation, profiling panel (AID 1131).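 Also: z-score merges 667 nm fluorescence with per-spot signal-to-noise over triplicate slides.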 Conditions: fibrinogen-A647 binding fluorescence, higher = more signal.
Assay [5] addresses Follistatin (Homo sapiens) (UniProt P19883). The assay can be described thus: FST protein binding to printed compounds – biochemical, small-molecule microarray, 635/667 nm fluorescence, primary screen (AID 1132). Conditions: 635 nm fluorescence, higher = more signal.
Assay [6] deals with Fibroblast growth factor 2 (Homo sapiens) (UniProt P09038). The assay can be described thus: basic fibroblast growth factor binding to printed compounds – biochemical, small-molecule microarray, 635/667 nm fluorescence, primary screen (AID 1133). Conditions: FGF2, fluorescence 635/667, higher = more signal.
Assay [7] can be described thus: JC-1 mitochondrial potential readout, lung cancer cells – cell-based, A549, JC-1 fluorescence, basal, 24 h, 100 nL, profiling panel (AID 1138).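 Also: A549 lung adenocarcinoma cells under basal conditions with no added stimulus; test concentration not given here.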 Conditions: higher = more signal.
The subject of a further assay is Lefty1. The assay can be described thus: Lefty1 protein binding to printed compounds – biochemical, small-molecule microarray, 635/667 nm fluorescence, primary screen (AID 1139). Conditions: fluorescence 635/667, higher = more signal.
Assay [8] relates to wheat germ agglutinin (Triticum aestivum), Alexa647-labelled. The assay can be described thus: Alexa647-WGA lectin binding to printed small molecules – biochemical, small-molecule microarray, 635/667 nm fluorescence, artefact control for SMM control-protein annotation, profiling panel (AID 1140).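 Also: score merges 667 nm feature emission with signal to noise over triplicate slides.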 Conditions: WGA-A647 binding, 635 nm fluorescence, higher = more signal.
Assay [9] addresses Luciferin 4-monooxygenase (Photinus pyralis) (UniProt P08659). Put plainly: inhibition of purified Photinus pyralis luciferase – biochemical, luminescence, purified enzyme, 2006 set, primary screen (AID 1141).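 Also: cell-free assay with purified firefly luciferase at 100 ng per well in PBS; test concentration not given here.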 Conditions: purified firefly luciferase, SteadyGlo luminescence, 30 min; higher = more signal, called active from +8 up or from −8 down.
Assay [10] concerns Wnt5a (protein binding on small-molecule microarray). Put plainly: small molecules binding Wnt5a protein – biophysical, small-molecule microarray, 635/667 nm fluorescence, primary screen (AID 1142).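 Also: fluorescence read at 667 nm with signal to noise per printed feature.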 As to conditions: 635 nm fluorescence, higher = more signal.
Assay [11] can be described thus: ATP-based viability of Huh7 replicon cells – cell-based, CellTiter-Glo luminescence, basal, 48 h, cytotoxicity control for HCV replication inhibitor project, primary screen (AID 1143).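 Also: Huh7 hepatoma cells carrying a hepatitis C replication reporter with no stimulus; test concentration not given here.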 As to conditions: higher = more signal, called active from +8 up or from −8 down. (In general: Replicon systems follow genome replication, usually without infectious particles.)
A short description of assay [12]: Pseudomonas biofilm growth suppression – PAO1 strain, BacTiter-Glo luminescence, LB-PBS, primary screen (AID 1144). As to conditions: P. aeruginosa PAO1 biofilm, 12 h, higher = more signal.
Assay [13] in a line: basal CRE-LacZ reporter activity in PC12 – cell-based, unstimulated, primary screen (AID 1145). Conditions: no forskolin, luminescence, 4.5 h, higher = more signal, called active from +8 up or from −8 down.
Assay [14] can be described thus: forskolin-driven CRE-LacZ activity in PC12 – cell-based, CRE-LacZ reporter, forskolin-stimulated, primary screen (AID 1146).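 Also: PC12 cells with 6xCRE LacZ reporter stimulated by forskolin 10 µM; beta-galactosidase reporter signal reflecting CREB driven transcription.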 As to conditions: luminescence, 4.5 h, higher = more signal, called active from +8 up or from −8 down.
Assay [15] concerns the target Streptavidin (Streptomyces avidinii) (UniProt P22629). The assay can be described thus: compounds binding control protein streptavidin – biophysical, small-molecule microarray, 635/667 nm fluorescence, artefact control for SMM compound annotation, primary screen (AID 1147).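 Also: signal reflects streptavidin binding to arrayed compounds as a control protein.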 As to conditions: higher = more signal.
A short description of assay [16]: probe aInhba binding on compound microarray – biochemical, small-molecule microarray, 635/667 nm fluorescence, primary screen (AID 1148).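 Also: score merges 667nm spot fluorescence with signal-to-noise for antibody binding to printed compounds.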 Conditions: higher = more signal.
Assay [17] deals with Torsin-1A (Homo sapiens) (UniProt O14656). Put plainly: TOR1A wild-type binding on microarray – cell lysate, small-molecule microarray, lysate, 635/667 nm, primary screen (AID 1149). Conditions: COS7 hTOR1A-WT lysate, 635 nm fluorescence, higher = more signal.
The target is the same in assay [18]. Put plainly: torsin A mutant lysate binding on microarrays – cell lysate, small-molecule microarray, COS7 lysate, 635/667 nm fluorescence, primary screen (AID 1150).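 Also: score pools 667 nm emission and signal to noise measuring lysate protein binding.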 Conditions: COS7 hTOR1A mutant lysate, 635 nm fluorescence, higher = more signal.
Assay [19] deals with Sonic hedgehog protein (Shh). Put plainly: Sonic hedgehog microarray binding compounds – biochemical, small-molecule microarray, 635/667 nm fluorescence, primary screen (AID 1151).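 Also: Shh protein binding to compounds spotted on small-molecule microarray slides; score combines spot fluorescence intensity with signal-to-noise across triplicate slides.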 Conditions: 635 nm fluorescence, higher = more signal.

Chain of Streptavidin (Streptomyces avidinii) (P22629 whole entry, looked up): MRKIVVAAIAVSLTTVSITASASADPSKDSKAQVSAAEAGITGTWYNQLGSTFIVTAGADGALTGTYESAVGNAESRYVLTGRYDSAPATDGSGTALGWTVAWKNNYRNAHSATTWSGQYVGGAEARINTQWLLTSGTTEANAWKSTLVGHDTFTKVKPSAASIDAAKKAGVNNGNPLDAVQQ
Chain of Torsin-1A (Homo sapiens) (O14656 whole entry, looked up): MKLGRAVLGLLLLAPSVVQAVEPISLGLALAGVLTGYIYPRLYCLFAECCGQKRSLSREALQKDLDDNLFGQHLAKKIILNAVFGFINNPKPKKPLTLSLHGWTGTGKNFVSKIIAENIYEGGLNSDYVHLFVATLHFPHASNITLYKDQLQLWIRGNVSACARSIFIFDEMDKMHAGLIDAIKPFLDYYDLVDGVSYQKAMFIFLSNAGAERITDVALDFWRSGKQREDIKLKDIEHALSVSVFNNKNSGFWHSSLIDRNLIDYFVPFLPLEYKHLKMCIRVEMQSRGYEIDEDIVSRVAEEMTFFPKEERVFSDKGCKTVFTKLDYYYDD
Chain of Fibroblast growth factor 2 (Homo sapiens) (P09038 whole entry, looked up): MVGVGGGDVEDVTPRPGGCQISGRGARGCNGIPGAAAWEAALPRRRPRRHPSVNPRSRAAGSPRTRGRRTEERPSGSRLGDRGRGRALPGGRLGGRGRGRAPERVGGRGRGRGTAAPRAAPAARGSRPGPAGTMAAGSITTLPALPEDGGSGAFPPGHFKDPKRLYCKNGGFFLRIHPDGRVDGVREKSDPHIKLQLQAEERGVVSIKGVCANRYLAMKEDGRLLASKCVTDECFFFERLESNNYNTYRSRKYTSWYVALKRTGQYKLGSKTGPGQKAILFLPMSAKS
Chain of Follistatin (Homo sapiens) (P19883 whole entry, looked up): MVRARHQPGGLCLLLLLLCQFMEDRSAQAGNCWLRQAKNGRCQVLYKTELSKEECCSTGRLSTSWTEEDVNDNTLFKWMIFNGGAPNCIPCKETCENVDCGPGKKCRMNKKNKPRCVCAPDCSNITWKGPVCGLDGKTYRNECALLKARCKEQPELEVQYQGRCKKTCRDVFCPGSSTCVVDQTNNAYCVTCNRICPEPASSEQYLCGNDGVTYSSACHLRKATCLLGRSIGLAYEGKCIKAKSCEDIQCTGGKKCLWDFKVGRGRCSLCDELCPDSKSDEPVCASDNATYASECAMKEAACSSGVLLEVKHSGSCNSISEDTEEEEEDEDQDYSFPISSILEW
Chain of Luciferin 4-monooxygenase (Photinus pyralis) (P08659 whole entry, looked up): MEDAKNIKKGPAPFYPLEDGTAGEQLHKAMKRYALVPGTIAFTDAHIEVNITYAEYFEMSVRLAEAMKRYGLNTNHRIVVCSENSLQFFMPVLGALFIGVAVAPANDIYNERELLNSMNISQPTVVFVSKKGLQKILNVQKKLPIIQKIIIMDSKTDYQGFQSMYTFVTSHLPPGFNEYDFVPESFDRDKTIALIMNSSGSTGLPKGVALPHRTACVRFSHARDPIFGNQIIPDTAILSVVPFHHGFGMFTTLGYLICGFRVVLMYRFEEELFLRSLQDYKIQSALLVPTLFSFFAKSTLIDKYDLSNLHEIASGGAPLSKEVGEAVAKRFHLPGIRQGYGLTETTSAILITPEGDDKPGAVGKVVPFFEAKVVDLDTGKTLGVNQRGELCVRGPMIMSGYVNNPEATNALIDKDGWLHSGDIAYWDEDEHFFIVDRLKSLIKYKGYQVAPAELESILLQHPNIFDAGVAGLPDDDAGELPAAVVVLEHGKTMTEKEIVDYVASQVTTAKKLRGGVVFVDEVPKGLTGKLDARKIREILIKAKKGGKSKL
Chain of Focal adhesion kinase 1 (Homo sapiens) (Q05397 whole entry, looked up): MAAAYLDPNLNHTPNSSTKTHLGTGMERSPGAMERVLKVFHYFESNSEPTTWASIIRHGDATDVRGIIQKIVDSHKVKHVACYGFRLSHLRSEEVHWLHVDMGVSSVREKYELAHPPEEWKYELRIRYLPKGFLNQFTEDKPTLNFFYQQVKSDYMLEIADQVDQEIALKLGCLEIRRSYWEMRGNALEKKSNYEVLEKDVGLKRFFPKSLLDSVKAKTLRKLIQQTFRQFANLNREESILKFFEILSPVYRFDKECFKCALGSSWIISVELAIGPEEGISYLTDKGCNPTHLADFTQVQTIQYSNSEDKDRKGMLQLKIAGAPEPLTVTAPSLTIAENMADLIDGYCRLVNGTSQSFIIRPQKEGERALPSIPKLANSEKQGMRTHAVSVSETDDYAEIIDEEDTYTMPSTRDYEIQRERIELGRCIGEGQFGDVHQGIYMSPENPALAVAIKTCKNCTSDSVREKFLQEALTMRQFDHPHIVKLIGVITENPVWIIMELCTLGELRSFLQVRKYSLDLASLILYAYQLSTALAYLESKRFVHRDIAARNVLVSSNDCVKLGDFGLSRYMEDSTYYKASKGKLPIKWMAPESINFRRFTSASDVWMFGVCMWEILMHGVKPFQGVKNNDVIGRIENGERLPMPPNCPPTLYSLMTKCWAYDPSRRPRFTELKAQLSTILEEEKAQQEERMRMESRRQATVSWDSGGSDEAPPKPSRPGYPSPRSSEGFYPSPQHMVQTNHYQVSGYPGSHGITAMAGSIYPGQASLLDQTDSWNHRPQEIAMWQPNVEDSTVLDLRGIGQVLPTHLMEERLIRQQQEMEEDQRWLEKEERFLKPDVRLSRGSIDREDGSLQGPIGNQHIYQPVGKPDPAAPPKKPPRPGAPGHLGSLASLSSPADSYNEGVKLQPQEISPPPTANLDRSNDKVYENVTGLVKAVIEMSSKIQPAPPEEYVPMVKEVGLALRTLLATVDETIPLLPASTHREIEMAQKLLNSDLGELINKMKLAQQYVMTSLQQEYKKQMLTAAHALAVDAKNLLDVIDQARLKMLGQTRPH

For the compound `CCOC(=O)C[C@H]1[C@H](OC(=O)Cc2ccc3c(c2)OCO3)[C@@H](NC(=O)Cc2ccc(OC)cc2)c2cc(OCCCO)ccc2N1C(=O)c1ccccc1`, the composite z-score worked out at 0.0506 in [1]; 0.814 in [2]; 0.668 in assay [3]; 0.511 in assay [4]; 0.41 in [5]; 0.251 in assay [6]. Besides, the composite z-score is 0.389 in the assay with Lefty1; 0.956 in [8]; 0.194 in [10]; 0.421 in assay [15]; -0.103 in [16]; -0.334 with Torsin-1A (Homo sapiens) [17]. The composite z-score with Torsin-1A (Homo sapiens) [18] was 0.426; in assay [19], 0.528. The z-score was 1.57 in assay [7]; -0.566 (inactive) in [9]; -0.0801 (inactive) in assay [11]; -0.112 (inactive) in assay [12]; 0.222 (inactive) in assay [13]; -0.377 (inactive) in assay [14].
For the compound `COC(=O)[C@@]1(Cc2ccccc2)[C@H]2c3cc(C(=O)N4CCCC4)[nH]c3C[C@H]2CN1C(=O)c1ccccc1`, the composite z-score in [1] is 0.886; in assay [2], -0.0205; in assay [3], 1.24; in assay [4] it was 0.664; in assay [5], -0.382; in [6], -0.757. Besides, the composite z-score with Lefty1 was -0.826; in [8], -0.129; in assay [10], -0.0884; in assay [15], 0.255; in assay [16], 0.192; in the assay with Torsin-1A (Homo sapiens) [17] it was 0.223. Moreover, the figures for the composite z-score (with Torsin-1A (Homo sapiens) [18]; in assay [19]) were 0.246 and -0.786, respectively. In addition, the z-score was 0.709 in assay [7]; 1.18 (inactive) in assay [9]; -0.117 (inactive) in assay [11]; -0.39 (inactive) in [12]; 0.779 (inactive) in assay [13]; 0.283 (inactive) in assay [14].
Consider `CCOC(=O)C1=CC[C@@H](c2ccccc2)N(S(=O)(=O)c2ccc(C)cc2)C1`, for which the composite z-score in assay [1] is -0.416; in assay [2], 0.968; in [3], 0.478; in assay [4], -0.364; in assay [5], 0.736; in [6], -0.103. The composite z-score is -0.34 in the assay on Lefty1; 0.564 in [8]; 0.0639 in [10]; 0.342 in [15]; 0.0633 in [16]; 0.303 with Torsin-1A (Homo sapiens) [17]. The values for the composite z-score (with Torsin-1A (Homo sapiens) [18]; in assay [19]) were 0.17 and -0.474, respectively. In addition, the z-score in assay [7] was 0.747; in assay [9] it was 0.731 (inactive); in assay [11], -2.28 (inactive); in assay [12], 0.84 (inactive); in assay [13] it was 0.229 (inactive); in [14] it was 0.368 (inactive).
For `CC(C)N1C(=O)[C@@]2(c3ccc([N+](=O)[O-])cc3)CC(=O)N(C3CCCCC3)[C@@H]2c2ccc(CO)cc21`, the composite z-score in assay [1] is 0.111; in [2], -0.695; in assay [3], -0.0713; in assay [4], -0.387; in [5] it was 1.03; in [6], 0.356. Further, the composite z-score with Lefty1 was 0.297; in assay [8] it was -0.246; in [10], -0.0311; in assay [15], -0.196; in assay [16], -0.045; with Torsin-1A (Homo sapiens) [17] it was -0.36. The composite z-score with Torsin-1A (Homo sapiens) [18] was -0.123; in [19] it was 1.02. The z-score is -0.24 in assay [7]; 1.1 (inactive) in [9]; -0.311 (inactive) in assay [11]; -1.16 (inactive) in [12]; -0.464 (inactive) in assay [13]; -0.144 (inactive) in [14].
As to `C[N+](C)(C)CCCC[C@@H]1NC(=O)[C@@H]2C[C@H](C(=O)O)[C@H](c3ccc(O)cc3)N2C1=O`, the composite z-score was -0.613 in [1]; -1.65 in [2]; -0.975 in assay [3]; -1.21 in assay [4]; -0.493 in assay [5]; -0.27 in assay [6]. For the same compound, the composite z-score in the assay with Lefty1 is 0.0501; in [8] it was 0.213; in assay [10] it was -0.535; in assay [15], -1.08; in assay [16], -0.103; in the assay with Torsin-1A (Homo sapiens) [17], -1.07. The composite z-score was -0.909 with Torsin-1A (Homo sapiens) [18] and -0.0334 in assay [19]. For the same compound, the z-score in assay [7] was -0.264; in assay [9], -0.516 (inactive); in assay [11] it was 0.462 (inactive); in assay [12], -0.771 (inactive); in [13] it was 0.0043 (inactive); in assay [14], 0.563 (inactive).
